Assay results as given in PubChem BioAssay (Tox21).
Records with an inconclusive call do not appear. Active and inactive are the calls of the source. Unless noted, calls follow the shape of the dose curve; as a rule, active = well fitted curve in the direction sought with a large enough effect in the repeat runs; inconclusive = weak or mixed curves; inactive = no such curve, though single readings can be large; an effect the other way counts as inactive or inconclusive.

How the values were obtained:
[1] = qHTS assay to identify small molecule antagonists of the estrogen related receptor (ERR) signaling pathway from Tox21 library - cell viability counter screen (AID 1224834); also: nearly all actives have a fitted effect of over 30% in size
Procedure, shortened: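 ERR reporter cells were plated 6 h before compound addition, then exposed to test compounds in DMSO for 17.5 h at 37 C. Viability was read as CellTiter-Fluor fluorescence after a 30-minute incubation at 37 C.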

[2] = target: Luciferin 4-monooxygenase (Photinus pyralis) (UniProt P08659); assay: qHTS assay to identify small molecule inhibitors of firefly luciferase (AID 1224835); also: series mostly up to about 120 µM; nearly all actives have a fitted effect of over 25% in size
Procedure, shortened: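 Quantitative HTS format; KM concentrations of both substrates. Purified P. pyralis FLuc activity quantified from luminescence images.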

[3] = qHTS assay to identify small molecule agonists of the constitutive androstane receptor (CAR) signaling pathway - cell viability counter screen (AID 1224836); also: series mostly up to about 92 µM; nearly all actives have a fitted effect of over 45% in size
Procedure, shortened: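 Counter screen multiplexed with the CAR reporter readout: HepG2 cells co-transfected with hCAR and the CYP2B6-2.2kb construct receive a 15-concentration compound series and 0.75 uM PK11195 (final), then CellTiter-Fluor fluorescence is read after 23 h.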

[4] = qHTS assay to identify small molecule antagonists of the constitutive androstane receptor (CAR) signaling pathway - cell viability counter screen (AID 1224837); also: series mostly up to about 92 µM; nearly all actives have a fitted effect of over 45% in size
Procedure, shortened: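 HepG2 cells stably expressing hCAR and a CYP2B6-2.2kb reporter were plated and pre-incubated 4 hr at 37 C/5% CO2, then given compounds at 15 concentrations plus 50 nM CITCO (final). After 23 hr, viability was read by CellTiter-Fluor fluorescence.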

[5] = target: Nuclear receptor subfamily 1 group I member 3 (Homo sapiens) (UniProt Q14994); assay: qHTS assay to identify small molecule antagonists of the constitutive androstane receptor (CAR) signaling pathway (AID 1224838); also: nearly all actives have a fitted effect of over 40% in size
Procedure, shortened: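 HepG2 cells stably co-transfected with hCAR and a CYP2B6-2.2kb luciferase reporter were seeded 4 h before compound addition at 15 concentrations. Cells were stimulated with 50 nM CITCO (final) for 24 h at 37 C; luciferase luminescence was then read.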

[6] = target: Nuclear receptor subfamily 1 group I member 3 (Homo sapiens) (UniProt Q14994); assay: qHTS assay to identify small molecule agonists of the constitutive androstane receptor (CAR) signaling pathway (AID 1224839); also: series mostly up to about 92 µM; nearly all actives have a fitted effect of over 15% in size
Procedure, shortened: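 A 15-concentration quantitative screen uses HepG2 cells co-transfected stably with human CAR and CYP2B6-2.2kb reporter. Treatment lasts 24 h with 0.75 uM PK11195 final present; ONE-Glo luminescence is the signal.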

[7] = qHTS assay to identify small molecule antagonists of the estrogen related receptor signaling pathway with the pleiotropic PPARgamma coactivator (PGC) from Tox21 10K library - cell viability counter screen (AID 1224840; active = well fitted cell-killing curve with a large enough effect in the repeat runs, not every such curve was filed as active; also: nearly all actives have a fitted effect of over 40% in size)
Procedure, shortened: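 PGC/ERR cells were seeded at 2,000 cells/well and left 6 hours at 37 C/5% CO2 before pin-tool addition of compounds in DMSO. After 17.5 hours at 37 C, CellTiter-Fluor was added and fluorescence read 30 minutes later.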

[8] = target: Thyrotropin receptor (Homo sapiens) (UniProt P16473); assay: qHTS assay to identify small molecule agonists of the thyroid stimulating hormone receptor (TSHR) signaling pathway (AID 1224843; calls by dose curve; also: nearly all actives have a fitted effect of over 45% in size)
Procedure, shortened: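 TSHR-expressing HEK293 cells (800 per well) were exposed to compounds for 30 min at room temperature. cAMP was then detected by HTRF competition with cAMP-d2 and anti-cAMP cryptate, read after 1 h at room temperature. Fifteen concentrations, triplicate.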

[9] = qHTS assay to identify small molecule agonists of H2AX (AID 1224845; active = well fitted activation curve with a large enough effect in the signal ratio in the repeat runs, not every such curve was filed as active; the % refers to the signal ratio)
Procedure, shortened: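 Wild-type CHO-K1 cells plated overnight, then exposed 3 hr at 37C to compounds at 15 concentrations (0.76% DMSO). Lysed, then HTRF anti-pH2AX(S139)-cryptate/anti-H2AX-d2 detection after 24 hr at room temperature; emissions 665 and 620 nm.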

[10] = qHTS assay to identify small molecule agonists of the hypoxia (HIF-1) signaling pathway (AID 1224846; active = well fitted activation curve with a large enough effect in the signal ratio in the repeat runs, not every such curve was filed as active; the % refers to the signal ratio)
Procedure, shortened: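 HRE-bla ME-180 cells (beta-lactamase reporter under hypoxia response element) were plated at 2,000 cells/well in medium with 0.5% dialyzed FBS, rested 5 hrs, then given compounds in DMSO for 17 hrs at 37C, 5% CO2. Reporter induction was read with CCF4-AM FRET substrate.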

[11] = qHTS assay to identify small molecule agonists of H2AX - cell viability counter screen (AID 1224847; calls by dose curve; also: top concentration of the series differs between compounds; nearly all actives have a fitted effect of over 30% in size)
Procedure, shortened: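 We seed wild-type CHO-K1 cells overnight, treat them for 3 hr at 37C with compounds in 15-concentration series, and quantify remaining viability by CellTiter-Glo luminescence.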

[12] = qHTS RealTime-Glo MT Cell Viability Assay in HepG2 cells - 24 hour (AID 1224867); also: nearly all actives have a fitted effect of over 50% in size
Procedure, shortened: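 Real-time, nonlytic viability: 600 HepG2 cells/well mixed with NanoLuc enzyme plus prosubstrate; 5 h settle, compound (DMSO) added by pintool; luminescence monitored over 40 h at 37 C.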

[13] = qHTS RealTime-Glo MT Cell Viability Assay in HEK293 cells - 32 hour (AID 1224868); also: top concentration of the series differs between compounds; nearly all actives have a fitted effect of over 50% in size
Procedure, shortened: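 Cells + reagent dispensed (600 cells/well, HEK293) → 5 h at 37 C/5% CO2 → 23 nL compound in DMSO pinned → 40 h at 37 C → luminescence read at 0, 8, 16, 24, 32, 40 h.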

[14] = A CellTox Green Cytotoxicity Assay to monitor cytotoxicity in HEK293 cells - 0 hour (AID 1224869); also: nearly all actives have a fitted effect of over 50% in size
Procedure, shortened: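 HEK293 cells premixed with CellTox Green dye were seeded at 600 cells/well and left 5 h at 37 C/5% CO2 before pin transfer of 23 nL compound in DMSO. Fluorescence from dye bound to dead-cell DNA was read during 40 h treatment.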

[15] = qHTS RealTime-Glo MT Cell Viability Assay in HepG2 cells - 40 hour (AID 1224870); also: nearly all actives have a fitted effect of over 50% in size
Procedure, shortened: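 HepG2 cells mixed with RealTime-Glo MT reagents (NanoLuc plus cell-permeant prosubstrate) were seeded at 600 cells/well, incubated 5 h at 37 C/5% CO2, then pinned with compounds in DMSO; nonlytic luminescence tracked viability during 40 h treatment.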

[16] = qHTS assay to identify small molecule agonists of the hypoxia (HIF-1) signaling pathway - cell viability counter screen (AID 1224844; calls by dose curve; also: nearly all actives have a fitted effect of over 50% in size)
Procedure, shortened: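 HRE-bla ME-180 cells in medium with 0.5% dialyzed FBS were preincubated 5 hrs at 37C, exposed to compounds for 17 hrs, then viability was read as CellTiter-Glo luminescence after 30 min at room temperature, in the reporter wells.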

[17] = qHTS assay to identify small molecule antagonists of the estrogen related receptor signaling pathway with the pleiotropic PPARgamma coactivator (PGC) from Tox21 10K library (AID 1224841; call rule not given here)
Procedure, shortened: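 PGC/ERR reporter cells were seeded at 2,000 cells/well and held 6 hours at 37 C/5% CO2 before pin-tool addition of compounds in DMSO. After 18 hours at 37 C, One-Glo was added and luminescence read after 30 minutes at room temperature.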

[18] = qHTS assay to identify small molecule agonists of the estrogen related receptor signaling pathway with the pleiotropic PPARgamma coactivator (PGC) from Tox21 10K library (AID 1224842); also: nearly all actives have a fitted effect of over 15% in size
Procedure, shortened: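 PGC/ERR reporter cells (NTP line) were seeded 2,000 per well, rested 6 h at 37 C/5% CO2, then pin-dosed with compounds in DMSO for 18 h at 37 C; luciferase read by One-Glo luminescence after 30 min at room temperature.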

[19] = qHTS assay to identify small molecule antagonists of the estrogen related receptor (ERR) signaling pathway from Tox21 library (AID 1224848); also: nearly all actives have a fitted effect of over 50% in size
Procedure, shortened: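 Cells: ERR line, 2,000/well; 6 h preincubation 37 C/5% CO2. Cpd in DMSO via pin tool; 18 h, 37 C. ONE-Glo, 30 min RT, luminescence.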

[20] = qHTS assay to identify small molecule agonists of the estrogen related receptor (ERR) signaling pathway from Tox21 library (AID 1224849; calls by dose curve; also: nearly all actives have a fitted effect of over 15% in size)
Procedure, shortened: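 ERR reporter cell line (NTP) seeded, rested 6 h at 37 C/5% CO2, then pinned with Tox21 compounds in DMSO. After 18 h at 37 C, ONE-Glo luciferase luminescence was read following 30 min at room temperature.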

Measured: Potency

Sequence of Luciferin 4-monooxygenase (Photinus pyralis) (P08659 whole entry, looked up): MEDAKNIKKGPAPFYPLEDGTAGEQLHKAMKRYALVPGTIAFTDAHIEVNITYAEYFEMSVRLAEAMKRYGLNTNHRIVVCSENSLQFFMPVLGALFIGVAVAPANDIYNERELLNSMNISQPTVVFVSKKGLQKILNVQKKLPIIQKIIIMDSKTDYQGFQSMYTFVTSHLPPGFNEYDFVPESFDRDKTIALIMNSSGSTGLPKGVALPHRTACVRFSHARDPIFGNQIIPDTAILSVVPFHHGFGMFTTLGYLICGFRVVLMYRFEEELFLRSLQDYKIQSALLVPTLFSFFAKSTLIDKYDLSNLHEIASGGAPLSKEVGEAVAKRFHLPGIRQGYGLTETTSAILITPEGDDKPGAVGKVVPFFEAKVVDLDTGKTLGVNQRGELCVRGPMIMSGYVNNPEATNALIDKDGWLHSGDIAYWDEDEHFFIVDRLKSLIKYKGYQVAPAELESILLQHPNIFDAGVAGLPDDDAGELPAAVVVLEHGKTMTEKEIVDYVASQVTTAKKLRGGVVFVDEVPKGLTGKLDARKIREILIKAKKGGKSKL
Sequence of Thyrotropin receptor (Homo sapiens) (P16473 whole entry, looked up): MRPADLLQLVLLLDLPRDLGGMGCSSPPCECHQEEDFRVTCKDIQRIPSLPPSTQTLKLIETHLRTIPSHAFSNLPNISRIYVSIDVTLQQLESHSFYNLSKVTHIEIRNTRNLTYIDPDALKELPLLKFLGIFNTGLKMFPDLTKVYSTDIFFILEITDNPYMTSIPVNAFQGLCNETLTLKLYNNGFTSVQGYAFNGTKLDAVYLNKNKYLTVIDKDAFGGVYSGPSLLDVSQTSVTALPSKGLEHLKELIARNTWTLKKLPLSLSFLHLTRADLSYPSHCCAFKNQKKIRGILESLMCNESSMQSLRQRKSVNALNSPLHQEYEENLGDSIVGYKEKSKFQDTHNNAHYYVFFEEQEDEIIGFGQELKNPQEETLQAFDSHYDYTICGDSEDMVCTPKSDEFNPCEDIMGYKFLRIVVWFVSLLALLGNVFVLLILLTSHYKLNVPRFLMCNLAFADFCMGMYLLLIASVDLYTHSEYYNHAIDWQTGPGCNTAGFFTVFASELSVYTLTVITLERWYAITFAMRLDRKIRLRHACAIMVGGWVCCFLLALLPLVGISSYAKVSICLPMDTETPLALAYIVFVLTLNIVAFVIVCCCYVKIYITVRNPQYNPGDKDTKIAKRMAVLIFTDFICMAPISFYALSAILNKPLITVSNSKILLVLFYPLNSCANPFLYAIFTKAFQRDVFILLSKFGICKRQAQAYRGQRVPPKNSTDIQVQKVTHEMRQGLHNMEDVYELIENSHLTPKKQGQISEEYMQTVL
Sequence of Nuclear receptor subfamily 1 group I member 3 (Homo sapiens) (Q14994 whole entry, looked up): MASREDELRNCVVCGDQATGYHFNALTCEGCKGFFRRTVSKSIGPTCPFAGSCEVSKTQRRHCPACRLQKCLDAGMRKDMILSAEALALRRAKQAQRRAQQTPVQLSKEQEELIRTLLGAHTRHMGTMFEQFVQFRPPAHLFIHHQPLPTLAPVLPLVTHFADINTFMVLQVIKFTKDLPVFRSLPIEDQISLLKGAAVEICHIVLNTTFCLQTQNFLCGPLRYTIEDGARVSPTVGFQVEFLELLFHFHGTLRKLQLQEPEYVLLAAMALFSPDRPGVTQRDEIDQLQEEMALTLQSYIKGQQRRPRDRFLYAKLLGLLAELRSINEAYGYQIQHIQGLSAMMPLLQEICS

CC(=O)C1CCCCC1=O (stereo not drawn)
inactive: [1] | [2] | [3] | [4] | [5] | [6] | [7] | [8] | [9] | [10] | [11] | [12] | [13] | [14] | [15]

C=CCOCC(O)CO (stereo not drawn)
inactive: [1] | [2] | [3] | [4] | [5] | [6] | [7] | [8] | [16] | [10] | [12] | [13] | [14] | [15]

Cc1ccccc1N=C(N)N=C(N)N
inactive: [1] | [2] | [3] | [4] | [7] | [8] | [16] | [9] | [10] | [12] | [13] | [14] | [15]

NCCCC[C@H](N[C@@H](CCc1ccccc1)C(=O)O)C(=O)N1CCC[C@H]1C(=O)O
inactive: [1] | [2] | [3] | [4] | [5] | [7] | [16] | [9] | [11] | [12] | [13] | [14] | [15]

OCCc1ccccn1
inactive: [1] | [2] | [3] | [4] | [5] | [6] | [7] | [16] | [10] | [11] | [12] | [13] | [14] | [15]

O=[N+]([O-])c1ccc(/C=N\O)o1
inactive: [1] | [2] | [3] | [4] | [5] | [7] | [16] | [9] | [10] | [11] | [12] | [13] | [14] | [15]

CCOc1ccccc1OCC
inactive: [1] | [2] | [3] | [4] | [7] | [17] | [18] | [16] | [10] | [11] | [19] | [20] | [12] | [13] | [14] | [15]

CC(C)CCCO
inactive: [1] | [2] | [3] | [4] | [7] | [8] | [10] | [11] | [12] | [13] | [14] | [15]

CCCCCC(C)N (stereo not drawn)
inactive: [1] | [2] | [3] | [4] | [5] | [7] | [8] | [16] | [9] | [10] | [11] | [12] | [13] | [14] | [15]

Nc1ccn([C@@H]2O[C@H](CO)[C@@H](O)[C@@H]2O)c(=O)n1
inactive: [1] | [2] | [3] | [4] | [6] | [7] | [17] | [18] | [16] | [10] | [11] | [19] | [20] | [12] | [13] | [14] | [15]
